Measured values reported in the supplement of paper PMC10849652.
About 8,800 targets were measured; listed, in parts, are those with a hit and a random draw of the rest. About 0.5% of all pairs of compound and target were hits. Values without a mark were called inactive.

Key:
Test in all cases: log2 fold change, soluble protein after heating vs DMSO (PISA); higher = thermal stabilisation; K562 lysate, 10 uM; active = over 0.2 and 3.5 SD of the protein, either way, in both replicates (recomputed)
[1] = compound: CCCS(=O)(=O)Nc1ccc(F)c(C(=O)c2c[nH]c3ncc(Cl)cc23)c1F
Method in brief: (§1)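 Quantification was by TMTpro 16plex LC-MS/MS with equalised channel sums, applied to the supernatant after 21,000xg for 90 min. Samples were crude K562 extract at 1 mg/mL protein in PBS pH 7.4 with 1 mM MgCl2, treated with 10 μM compound for 30 min, heated for 3 min across 48°C-58°C, pooled and brought to 0.5% NP-40 at 4°C. Values are log-two fold changes in thermal stability relative to solvent controls, from duplicates.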

barasertib = compound: CCN(CCCOc1ccc2c(Nc3cc(CC(=O)Nc4cccc(F)c4)[nH]n3)ncnc2c1)CCOP(=O)(O)O [barasertib]
Method in brief: as §1

[2] = compound: CC[C@@H]1C(=O)N(C)c2cnc(Nc3ccc(C(=O)NC4CCN(C)CC4)cc3OC)nc2N1C1CCCC1
Method in brief: as §1

volasertib = compound: CC[C@@H]1C(=O)N(C)c2cnc(Nc3ccc(C(=O)N[C@H]4CC[C@H](N5CCN(CC6CC6)CC5)CC4)cc3OC)nc2N1C(C)C [volasertib]
Method in brief: as §1

[3] = compound: CCn1c(C(=O)N(C2CC2)C2CC2)cc2c3c(ncn3C)c(Nc3cc(C)n(C)n3)nc21
Method in brief: as §1

[4] = compound: CCn1cc(-c2ccnc3[nH]c(-c4cccc(CN(C)C)c4)cc23)c(-c2ccc(NC(=O)N(C)C)cc2)n1
Method in brief: as §1

[5] = compound: CN1CCC(CNc2ccc3ncc(-c4cccc(OC(F)(F)F)c4)n3n2)CC1
Method in brief: as §1

saracatinib = compound: CN1CCN(CCOc2cc(OC3CCOCC3)c3c(Nc4c(Cl)ccc5c4OCO5)ncnc3c2)CC1 [saracatinib]
Method in brief: as §1

sotrastaurin = compound: CN1CCN(c2nc(C3=C(c4c[nH]c5ccccc45)C(=O)NC3=O)c3ccccc3n2)CC1 [sotrastaurin]
Method in brief: as §1

vemurafenib = compound: CCCS(=O)(=O)Nc1ccc(F)c(C(=O)c2c[nH]c3ncc(-c4ccc(Cl)cc4)cc23)c1F [vemurafenib]
Method in brief: as §1

Chain of UniProt P26378 (P26378 whole entry, looked up): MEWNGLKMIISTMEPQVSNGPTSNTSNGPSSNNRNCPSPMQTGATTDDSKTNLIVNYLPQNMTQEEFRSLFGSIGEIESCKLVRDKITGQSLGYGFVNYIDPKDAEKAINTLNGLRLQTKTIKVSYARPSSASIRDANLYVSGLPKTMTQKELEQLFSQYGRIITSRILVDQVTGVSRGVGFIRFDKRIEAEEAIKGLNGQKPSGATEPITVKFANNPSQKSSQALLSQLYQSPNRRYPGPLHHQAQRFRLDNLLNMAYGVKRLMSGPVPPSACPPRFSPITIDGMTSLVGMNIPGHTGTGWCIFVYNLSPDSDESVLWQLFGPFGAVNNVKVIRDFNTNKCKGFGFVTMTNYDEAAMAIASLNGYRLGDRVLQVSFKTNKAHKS
Chain of UniProt Q9HCG7 (Q9HCG7 whole entry, looked up): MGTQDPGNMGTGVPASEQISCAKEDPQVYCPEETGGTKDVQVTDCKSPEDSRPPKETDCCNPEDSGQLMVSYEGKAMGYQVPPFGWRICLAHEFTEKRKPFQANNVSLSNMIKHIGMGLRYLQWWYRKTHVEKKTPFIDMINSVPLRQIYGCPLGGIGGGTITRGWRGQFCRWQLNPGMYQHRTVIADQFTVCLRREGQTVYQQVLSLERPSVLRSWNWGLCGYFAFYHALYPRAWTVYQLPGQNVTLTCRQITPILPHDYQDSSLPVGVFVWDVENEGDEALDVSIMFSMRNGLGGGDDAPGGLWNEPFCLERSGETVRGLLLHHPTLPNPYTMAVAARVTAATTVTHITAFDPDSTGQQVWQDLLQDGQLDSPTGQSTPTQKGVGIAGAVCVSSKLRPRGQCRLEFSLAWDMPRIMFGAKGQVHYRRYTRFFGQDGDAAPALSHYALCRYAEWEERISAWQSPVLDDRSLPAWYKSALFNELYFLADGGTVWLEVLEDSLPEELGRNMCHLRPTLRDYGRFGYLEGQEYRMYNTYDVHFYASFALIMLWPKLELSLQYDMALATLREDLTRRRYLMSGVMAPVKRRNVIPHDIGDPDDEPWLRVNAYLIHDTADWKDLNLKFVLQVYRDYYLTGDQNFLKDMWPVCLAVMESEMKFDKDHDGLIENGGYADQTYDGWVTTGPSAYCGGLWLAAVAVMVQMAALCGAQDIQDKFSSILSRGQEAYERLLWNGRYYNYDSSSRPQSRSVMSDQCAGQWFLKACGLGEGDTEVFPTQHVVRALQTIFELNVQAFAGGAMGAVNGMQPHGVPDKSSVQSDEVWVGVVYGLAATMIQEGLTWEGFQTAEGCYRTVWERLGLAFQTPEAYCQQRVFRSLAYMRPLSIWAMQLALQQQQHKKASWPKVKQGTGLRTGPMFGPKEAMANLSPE
Chain of UniProt Q08426 (Q08426 whole entry, looked up): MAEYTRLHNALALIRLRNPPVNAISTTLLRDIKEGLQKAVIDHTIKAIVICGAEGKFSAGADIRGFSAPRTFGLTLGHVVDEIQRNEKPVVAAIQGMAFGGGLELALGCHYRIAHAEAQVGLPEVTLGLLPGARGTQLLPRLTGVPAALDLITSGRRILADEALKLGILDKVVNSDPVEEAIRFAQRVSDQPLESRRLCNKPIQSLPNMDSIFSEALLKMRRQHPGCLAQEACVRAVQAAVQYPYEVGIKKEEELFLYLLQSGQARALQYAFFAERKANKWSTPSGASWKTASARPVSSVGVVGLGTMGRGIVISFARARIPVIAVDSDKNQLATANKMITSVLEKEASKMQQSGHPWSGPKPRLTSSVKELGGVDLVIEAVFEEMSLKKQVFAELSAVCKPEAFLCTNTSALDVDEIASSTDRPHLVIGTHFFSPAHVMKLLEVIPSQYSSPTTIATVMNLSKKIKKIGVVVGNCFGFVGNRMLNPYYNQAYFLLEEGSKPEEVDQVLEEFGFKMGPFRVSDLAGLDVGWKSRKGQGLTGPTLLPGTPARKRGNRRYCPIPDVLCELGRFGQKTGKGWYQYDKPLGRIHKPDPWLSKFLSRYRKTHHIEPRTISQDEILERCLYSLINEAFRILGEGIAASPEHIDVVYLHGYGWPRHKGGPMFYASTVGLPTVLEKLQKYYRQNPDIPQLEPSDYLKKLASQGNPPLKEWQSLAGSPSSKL
Chain of UniProt P02774 (P02774 whole entry, looked up): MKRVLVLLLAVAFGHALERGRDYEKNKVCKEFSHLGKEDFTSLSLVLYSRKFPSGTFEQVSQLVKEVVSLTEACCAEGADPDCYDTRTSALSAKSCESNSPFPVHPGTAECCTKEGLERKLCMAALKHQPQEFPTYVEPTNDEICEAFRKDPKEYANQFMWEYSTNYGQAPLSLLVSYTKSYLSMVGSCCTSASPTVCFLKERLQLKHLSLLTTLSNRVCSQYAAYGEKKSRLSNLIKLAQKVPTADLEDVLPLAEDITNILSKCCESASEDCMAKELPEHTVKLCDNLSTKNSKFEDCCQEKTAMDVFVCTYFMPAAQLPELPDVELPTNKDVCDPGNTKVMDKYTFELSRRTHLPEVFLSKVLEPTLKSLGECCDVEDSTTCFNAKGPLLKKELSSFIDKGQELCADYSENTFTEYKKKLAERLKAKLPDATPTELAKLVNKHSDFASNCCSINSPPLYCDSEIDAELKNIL
Chain of UniProt Q9NZJ0 (Q9NZJ0 whole entry, looked up): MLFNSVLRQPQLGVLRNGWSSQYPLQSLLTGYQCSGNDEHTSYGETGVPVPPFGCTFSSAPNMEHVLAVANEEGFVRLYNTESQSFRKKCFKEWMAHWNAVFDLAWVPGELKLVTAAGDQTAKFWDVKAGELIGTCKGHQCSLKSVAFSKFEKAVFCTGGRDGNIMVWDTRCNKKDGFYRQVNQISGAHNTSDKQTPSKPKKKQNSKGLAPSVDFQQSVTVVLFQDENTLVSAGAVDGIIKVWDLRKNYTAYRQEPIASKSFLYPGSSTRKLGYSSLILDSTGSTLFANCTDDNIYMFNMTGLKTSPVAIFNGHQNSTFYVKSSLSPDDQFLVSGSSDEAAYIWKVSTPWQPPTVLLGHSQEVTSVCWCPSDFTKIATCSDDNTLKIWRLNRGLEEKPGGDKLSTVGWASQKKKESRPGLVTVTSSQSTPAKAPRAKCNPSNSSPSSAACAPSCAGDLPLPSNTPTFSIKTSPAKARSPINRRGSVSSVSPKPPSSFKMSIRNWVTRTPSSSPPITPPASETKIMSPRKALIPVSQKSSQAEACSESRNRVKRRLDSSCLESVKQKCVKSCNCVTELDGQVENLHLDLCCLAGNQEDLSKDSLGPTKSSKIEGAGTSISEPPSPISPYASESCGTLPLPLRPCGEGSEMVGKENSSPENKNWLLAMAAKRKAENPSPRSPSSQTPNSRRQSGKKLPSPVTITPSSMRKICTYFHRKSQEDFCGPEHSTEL
Chain of UniProt Q9NZJ5 (Q9NZJ5 whole entry, looked up): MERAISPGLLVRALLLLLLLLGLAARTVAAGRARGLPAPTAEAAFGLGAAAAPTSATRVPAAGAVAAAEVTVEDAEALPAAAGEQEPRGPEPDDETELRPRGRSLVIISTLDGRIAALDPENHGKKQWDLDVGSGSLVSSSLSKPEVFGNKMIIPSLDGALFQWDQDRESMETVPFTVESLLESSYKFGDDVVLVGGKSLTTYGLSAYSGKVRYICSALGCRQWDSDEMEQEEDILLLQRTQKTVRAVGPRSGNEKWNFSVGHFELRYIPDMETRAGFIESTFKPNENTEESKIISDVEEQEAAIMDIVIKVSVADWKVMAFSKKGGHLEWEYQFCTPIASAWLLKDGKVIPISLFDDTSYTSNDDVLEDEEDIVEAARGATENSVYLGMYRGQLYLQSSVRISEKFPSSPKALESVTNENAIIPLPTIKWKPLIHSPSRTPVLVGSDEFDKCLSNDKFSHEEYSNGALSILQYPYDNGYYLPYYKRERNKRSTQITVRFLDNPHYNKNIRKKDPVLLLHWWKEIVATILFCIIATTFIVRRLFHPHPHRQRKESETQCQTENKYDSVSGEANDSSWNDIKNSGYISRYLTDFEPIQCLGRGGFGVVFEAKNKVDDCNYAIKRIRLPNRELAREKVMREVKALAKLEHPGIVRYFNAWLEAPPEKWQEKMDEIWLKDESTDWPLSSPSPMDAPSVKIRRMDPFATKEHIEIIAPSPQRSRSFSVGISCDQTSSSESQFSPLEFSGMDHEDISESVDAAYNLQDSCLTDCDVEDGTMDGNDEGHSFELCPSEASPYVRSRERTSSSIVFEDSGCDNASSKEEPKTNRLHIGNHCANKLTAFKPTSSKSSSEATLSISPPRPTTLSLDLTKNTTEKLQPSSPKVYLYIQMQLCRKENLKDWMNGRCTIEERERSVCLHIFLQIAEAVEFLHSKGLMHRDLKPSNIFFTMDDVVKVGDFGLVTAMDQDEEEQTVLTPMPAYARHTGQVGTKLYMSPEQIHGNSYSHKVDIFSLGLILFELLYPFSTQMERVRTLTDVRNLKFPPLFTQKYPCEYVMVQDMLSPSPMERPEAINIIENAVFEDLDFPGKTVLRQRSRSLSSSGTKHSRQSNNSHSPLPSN
Chain of UniProt Q9H8W3 (Q9H8W3 whole entry, looked up): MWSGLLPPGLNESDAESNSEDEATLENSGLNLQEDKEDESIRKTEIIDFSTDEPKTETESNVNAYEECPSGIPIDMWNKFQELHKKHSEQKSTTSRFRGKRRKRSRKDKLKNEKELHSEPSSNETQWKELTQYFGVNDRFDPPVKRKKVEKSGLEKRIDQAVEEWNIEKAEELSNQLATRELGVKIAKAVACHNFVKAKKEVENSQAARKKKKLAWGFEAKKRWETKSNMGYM
Chain of UniProt Q9UET6 (Q9UET6 whole entry, looked up): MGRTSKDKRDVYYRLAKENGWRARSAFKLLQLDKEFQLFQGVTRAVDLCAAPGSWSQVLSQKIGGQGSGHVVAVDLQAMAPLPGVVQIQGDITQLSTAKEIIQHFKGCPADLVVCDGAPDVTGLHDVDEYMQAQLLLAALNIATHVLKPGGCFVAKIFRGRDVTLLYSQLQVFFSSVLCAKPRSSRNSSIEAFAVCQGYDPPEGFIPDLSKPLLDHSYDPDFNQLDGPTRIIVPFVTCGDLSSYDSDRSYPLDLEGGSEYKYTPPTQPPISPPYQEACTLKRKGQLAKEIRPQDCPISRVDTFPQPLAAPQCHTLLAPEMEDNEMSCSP
Chain of UniProt Q6IPR1 (Q6IPR1 whole entry, looked up): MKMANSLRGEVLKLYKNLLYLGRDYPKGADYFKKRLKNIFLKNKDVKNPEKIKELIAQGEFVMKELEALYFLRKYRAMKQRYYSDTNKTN

Target	log2 fold change [1]	log2 fold change (barasertib)	log2 fold change [2]	log2 fold change (volasertib)	log2 fold change [3]	log2 fold change [4]	log2 fold change [5]	log2 fold change (saracatinib)	log2 fold change (sotrastaurin)	log2 fold change (vemurafenib)
GDE1 (UniProt Q9NZC3)	0.038	0.108	0.107	0.092	0.005	1.04 (active)	-0.455 (active)	0.035	-0.064	–
FMNL2 isoform 3 (UniProt Q96PY5)	0.022	–	–	-0.013	-0.103	–	–	0.04	0.08	–
EIF3I (UniProt Q5TFK1)	0.147	–	–	-0.112	–	-0.048	0.044	–	–	–
FNDC3A (UniProt Q9Y2H6)	–	–	–	–	0.044	-0.451	0.138	–	-0.113	–
GCA (UniProt P28676)	0.124	–	–	-0.048	–	-0.139	0.168	–	–	–
DYRK1A isoform 2 (UniProt Q13627)	–	0.006	–	–	0.308	0.085	0.221	–	0.033	–
ERG28 (UniProt Q9UKR5)	-0.012	0.065	0.179	0.048	–	0.541	-0.497 (active)	0.1	–	–
FOXL2 (UniProt P58012)	0.026	0.051	0.01	0.046	0.174	–	–	-0.038	–	–
EWSR1 (UniProt H7BY36)	–	-0.055	0.095	–	-0.046	-0.056	-0.043	0.024	-0.02	-0.035
EHHADH (UniProt Q08426)	0.082	-0.066	0.117	-0.108	-0.037	0.055	-0.037	0.091	-0.044	–
DST isoform 3 (UniProt Q03001)	–	0.041	0.052	–	–	1.48 (active)	-0.213	–	–	–
ETFRF1 (UniProt Q6IPR1)	-0.003	0.012	–	-0.03	0	-0.005	-0.03	-0.01	-0.002	0.084
FAM204A (UniProt Q9H8W3)	–	–	–	–	0.059	0.273	-0.614 (active)	–	-0.083	-0.003
ESRRB isoform 1 (UniProt O95718)	–	-0.004	–	–	-0.118	0.242	-0.127	–	–	–
FAT1 (UniProt Q14517)	0.022	–	0.32	0.025	-0.344	0.001	-0.036	–	-0.333	–
EXO5 (UniProt Q9H790)	–	0.111	–	–	-0.022	–	–	–	0.128	–
ELAVL4 (UniProt P26378)	0.035	–	-0.119	-0.038	0.054	-0.006	0.029	-0.052	0	-0.045
FAM111A (UniProt Q96PZ2)	0.432 (active)	–	-0.34	-0.045	0.112	–	–	0.055	-0.016	-0.02

Target	log2 fold change [1]	log2 fold change (barasertib)	log2 fold change [2]	log2 fold change (volasertib)	log2 fold change [3]	log2 fold change [4]	log2 fold change [5]	log2 fold change (saracatinib)	log2 fold change (sotrastaurin)	log2 fold change (vemurafenib)
EID1 (UniProt Q9Y6B2)	–	–	0.015	–	0.001	-0.073	0.002	-0.157	–	–
EIF2AK3 (UniProt Q9NZJ5)	-0.216	–	–	0.231	0.119	-0.063	-0.199	0.01	–	–
GAPVD1 (UniProt Q14C86)	0.116	0.078	–	-0.305	–	–	–	–	–	–
FAM76B (UniProt Q5HYJ3)	-0.005	–	0.04	0.005	-0.008	0.025	0.007	-0.003	0.027	0.048
GC isoform 3 (UniProt P02774)	–	–	0.022	–	-0.27	0.146	-0.12	-0.02	0.043	-0.008
FAM53B (UniProt Q14153)	–	0.009	0.071	–	0.059	-0.096	0.13	0.096	-0.149	0.046
FBRSL1, A0A3B3IRR3	–	0.055	0.069	–	0.085	0	-0.061	-0.028	-0.039	0.132
EVI5L isoform 2 (UniProt Q96CN4)	–	–	–	–	–	0.057	-0.183	–	–	–
EPS8L2 (UniProt Q9H6S3)	0	-0.049	0.022	0.023	-0.034	-0.196	0.056	0.045	-0.049	–
FTSJ1 isoform 2 (UniProt Q9UET6)	0.021	–	-0.024	0.013	–	-0.019	0.047	–	–	-0.164
GIPC3 (UniProt Q8TF64)	-0.119	0.055	-0.15	-0.041	-0.045	-0.01	0.144	0.029	0.006	–
GBA2 (UniProt Q9HCG7)	0.12	-0.01	0.099	-0.21	0	-0.076	0.025	0.033	0.001	–
EIF2B5, A0A3B3ITK8	-0.071	–	–	0.081	–	–	–	–	–	–
EPN2 (UniProt I3L356)	0.212	-0.106	–	-0.026	–	-0.277	0.075	–	–	–
DTL (UniProt Q9NZJ0)	–	0.044	–	–	0.02	0.065	-0.034	-0.1	-0.03	-0.007
FOXJ2 (UniProt Q9P0K8)	–	-0.049	-0.149	–	0.1	-0.062	-0.071	-0.101	–	–
GART (UniProt C9JZG2)	-0.014	0.086	-0.021	0.06	-0.043	0.135	0.085	–	0.09	–
